Most compounds without a hit are left out; they make up all but 1.8% or so of the library.
PAD4 FP inh = blocks human protein arginine deiminase 4; AID 485272; inhibition, % at 6.36 µM; Q9UM07; 330,000 tested, 0.41% active; recombinant PAD4, RCA probe fluorescence polarization;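 active means percent inhibition above a cutoff equal to the mean of all tested compounds plus 3 SD, cut at about 15% in these data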
GSTO1 inh = blocks human GSTO1 in RBBP9 counter-screen. recombinant GSTO1, activity-based probe fluorescence polarization. 300,000 tested, 1.1% active. inhibition, % at 5.96 µM;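 active means inhibition above the campaign mean inhibition plus 3 SD, cut at about 35% in these data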
LYPLA1 inh = blocks human lysophospholipase 1, a PME1 counter-screen. O75608. recombinant LYPLA1, FP-Rh probe fluorescence polarization. inhibition, % at 5.9 µM. 320,000 tested, 0.16% active;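 active means inhibition above the mean of all tested compounds plus 3 SD, set per campaign, cut at about 14% in these data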;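 further: inhibitors block serine hydrolase probe labeling of LYPLA1 so polarization falls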
Target sequence (O75608 whole entry, looked up): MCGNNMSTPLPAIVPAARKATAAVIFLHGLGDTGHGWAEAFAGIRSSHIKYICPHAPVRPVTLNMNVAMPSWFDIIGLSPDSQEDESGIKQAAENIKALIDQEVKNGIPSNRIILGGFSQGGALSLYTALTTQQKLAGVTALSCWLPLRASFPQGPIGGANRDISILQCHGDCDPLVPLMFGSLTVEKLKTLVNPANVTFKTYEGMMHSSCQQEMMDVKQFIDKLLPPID
PME-1 inh = PME-1 (human) inhibition. AID 2130. inhibition, % at 5.9 µM. 320,000 tested, 0.53% active. Q9Y570. recombinant PME-1, FP-Rh probe fluorescence polarization;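 active means inhibition above the campaign mean of all compounds plus 3 SD, cut at about 26% in these data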;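 further: competitive labeling of PME-1 active site by serine hydrolase directed probe; inhibitors block probe labeling so polarization falls and inhibition rises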
Target sequence (Q9Y570 whole entry, looked up): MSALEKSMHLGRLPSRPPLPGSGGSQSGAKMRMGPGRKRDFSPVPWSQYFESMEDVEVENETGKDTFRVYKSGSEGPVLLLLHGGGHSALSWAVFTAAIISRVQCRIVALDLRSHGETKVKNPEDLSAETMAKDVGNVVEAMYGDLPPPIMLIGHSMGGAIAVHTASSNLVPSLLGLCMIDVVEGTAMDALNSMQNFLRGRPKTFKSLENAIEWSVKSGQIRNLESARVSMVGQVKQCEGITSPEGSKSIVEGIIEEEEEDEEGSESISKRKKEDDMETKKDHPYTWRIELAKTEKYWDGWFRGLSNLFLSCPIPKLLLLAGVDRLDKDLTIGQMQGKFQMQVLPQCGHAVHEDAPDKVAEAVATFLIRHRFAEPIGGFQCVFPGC
LYPLA2 counter = LYPLA2 (human) inhibition in PME1 counter-screen. recombinant LYPLA2, FP-Rh probe fluorescence polarization. inhibition, % at 5.9 µM. 320,000 tested, 0.38% active. AID 2177;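 active means inhibition above the screen-wide mean plus 3 SD, limit set per campaign, cut at about 26% in these data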
Fam108B counter = counter-screen for RBBP9 inhibitors: inhibitors of mouse Fam108B; recombinant Fam108B, FP-Rh probe fluorescence polarization; inhibition, % at 9.51 µM; 300,000 tested, 0.33% active; AID 1947;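 active means inhibition above the screen mean inhibition plus 3 SD, computed separately per campaign, cut at about 18% in these data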;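 further: inhibitors lower polarization as less probe binds the enzyme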
Large screens that a line does not name were inactive.

O=C(Nc1ccc2c(c1)OCCO2)NC1(C(F)(F)F)Oc2ccccc2O1	none
COC(=O)CCCC1=CC2=CC(=O)C(C)(OC(=O)c3cccs3)C(=O)C2=CN1C1CCCC1 (configuration not stated)	GSTO1 inh 36.8
Cc1ccc2nc(-c3ccccn3)cc(C(=O)NCCc3ccc(F)cc3)c2c1	none
CCc1nnc(NC(=O)c2sc3nc4c(cc3c2N)CCCCCC4)s1	PME-1 inh 29.0
COc1ccccc1N1CCN(C(=O)C2CCN(S(=O)(=O)c3ccc(C)cc3)CC2)CC1	PME-1 inh 41.1
COc1ccc(NC(=O)Nc2cccc3ccccc23)cc1S(N)(=O)=O	none
CCOC(=O)C[n+]1c(C)sc2ccc(OC)cc21	PAD4 FP inh 18.5
COC(=O)c1ccc(COc2ccccc2/C=N/NC(=O)c2cccnc2)cc1	LYPLA2 counter 35.6
O=C(CS(=O)(=O)Cc1ccccc1)N1CCN(c2cccc(C(F)(F)F)c2)CC1	none
CC(=O)c1sc2nc(-c3ccco3)ccc2c1N	GSTO1 inh 39
CC(=O)Nc1ccc(S(=O)(=O)NCCC(=O)OCC(=O)NCc2ccccc2)cc1	none (no result: GSTO1 inh, LYPLA1 inh, PME-1 inh, LYPLA2 counter, Fam108B counter)
COc1ccc(C(=O)CSc2nnc(-c3cc(C)on3)o2)cc1	GSTO1 inh 36
CC(C)CC(NS(=O)(=O)c1ccccc1)C(=O)O (configuration not stated)	none
CC(=O)C1=C(c2ccccc2)NC(=O)NC1c1ccc(O)c(O)c1 (configuration not stated)	GSTO1 inh 37
CC(=O)c1cccc(Nc2nc(-c3cccc([N+](=O)[O-])c3)cs2)c1	none
CC(C)c1ccc2c(c1)C1(NN=C(c3ccccc3)S1)C(=O)N2 (configuration not stated)	PME-1 inh 33
Cc1nc2scc(-c3cccs3)c2c(=O)o1	none
Cc1nc2ccc(NS(=O)(=O)c3cccc([N+](=O)[O-])c3)cc2s1	none (no result: GSTO1 inh, LYPLA1 inh, PME-1 inh, LYPLA2 counter, Fam108B counter)
COc1ccc(C)cc1NC(=O)NNC(=O)c1cc2ccccc2cc1O	PME-1 inh 26
COc1ccc(CN(C)CC(=O)Nc2ccccc2C(=O)NC2CC2)cc1	none (no result: GSTO1 inh, Fam108B counter)
Cc1ccc(C)c(NC(=O)NNC(=O)c2cc3ccccc3cc2O)c1	none
O=C(O)c1ccc(N/N=C/c2cn(Cc3ccccc3F)c3ccccc23)cc1	PME-1 inh 29
Oc1[nH]c2ccccc2c1C=Nc1ccc2c(c1)OCO2	PME-1 inh 31
CN(CC(=O)N1CCN(c2ccc(F)cc2)CC1)S(=O)(=O)c1ccc2c(c1)c(=O)n(C)c(=O)n2C	none
Cc1cc(C)c2[nH]c(O)c(N=NC3=NC(=O)CS3)c2c1	PME-1 inh 28.2
O=C(CNc1ccc2ccccc2c1)N/N=C/c1ccc(OC(=O)/C=C/c2ccco2)cc1	PME-1 inh 30.2
CC12CCC(=O)C=C1CCC1C2C(O)CC2(C)C1CCC2(O)C(=O)CO (configuration not stated)	none
CC1CCN(C(CNS(=O)(=O)c2ccccc2)c2ccccc2)CC1 (configuration not stated)	none (no result: GSTO1 inh, Fam108B counter)
NNc1nc2cc3c(cc2s1)OCCO3	PME-1 inh 39
Cc1ccc(-n2ncc3c2CCCC3NC(=O)CCCN2CCCC2=O)cc1C (configuration not stated)	none
Cc1[nH]c2ccccc2c1/C=N/Nc1nc(Nc2ccccc2)nc(N2CCOCC2)n1	PME-1 inh 39
COc1ccc(Cc2nnc(SCC(=O)c3ccc(OC)cc3)o2)cc1	GSTO1 inh 37
COc1cc2c(c(OC)c1OC)-c1ccc(NC(=O)c3ccc(F)cc3)c(=O)cc1[C@@H](NC(C)=O)CC2	PME-1 inh 31.4, Fam108B counter 24.7
COc1ccc(CCNC(=O)C(C)n2nc(C)n3c(cc4occc43)c2=O)cc1OC (configuration not stated)	none
CC(C)CNC(=O)COC(=O)c1ccc2c(c1)C(=O)N(Cc1ccco1)C2=O	none
C/C(=N\NC(=O)c1cccc(N/N=C(\C)c2cc(O)ccc2O)c1)c1cc(O)ccc1O	Fam108B counter 30
CSc1cccc(NC(N)=S)c1	none
O=C(O)c1cc(-c2ccc(/C=N/NC(=S)Nc3ccccc3)o2)ccc1Cl	GSTO1 inh 48
O=C(c1ccc([N+](=O)[O-])s1)N1CCN(c2ccc(C(F)(F)F)cn2)CC1	none
Cc1ccc2sc(NNC(=O)c3cc(=O)c4ccccc4o3)nc2c1C	PME-1 inh 46
O=C(Nc1ccc2oc(-c3ccccc3)nc2c1)c1ccc2c(c1)OCCO2	none
COc1cc(/C=N/Nc2ccc([N+](=O)[O-])cc2S(=O)(=O)N2CCOCC2)cc(OC)c1OC	none
CCCc1cc(=O)[nH]c(SC(C)C(=O)N2c3ccccc3CC2C)n1 (configuration not stated)	none (no result: GSTO1 inh, Fam108B counter)
Cc1ccc(S(=O)(=O)NN2C(=O)/C(=C/c3cccs3)SC2=S)cc1	GSTO1 inh 37.0
O=C(NC1CCCCC1)C1CC(=O)N(CCc2ccc(F)cc2)C1 (configuration not stated)	none
CCOC(=O)CSc1nc2cc3c(cc2cc1C#N)OCCO3	PME-1 inh 34
CC(=O)Cc1cc(O)c2ccccc2c1OC(=O)c1ccc(Br)cc1	PME-1 inh 27.6
O=C(CSc1nnc(SCc2ccccc2Cl)s1)N/N=C/c1c[nH]c2ccccc12	PME-1 inh 36
COc1ccccc1-n1nnnc1SCC(=O)NCC1(N2CCOCC2)CCCCC1	none (no result: GSTO1 inh, Fam108B counter)
COc1ccc(OC)c(C2C(C#N)=C(N)Oc3c2c(C)nn3-c2cccc(Cl)c2)c1 (configuration not stated)	PAD4 FP inh 35
CCCc1ncc(CN2CCCC(C(=O)Nc3ccc(-c4cccc(OC)c4)cc3)C2)cn1 (configuration not stated)	none
C/C(=N/Nc1ccc(C(=O)O)cc1)c1ccc(O)c(O)c1O	GSTO1 inh 45
COc1ccc(/C=N/NC(=O)c2nn(-c3ccc(Cl)cc3)c(=O)c3c(N)scc23)cc1	none
CCOC(=O)N1CC=C2C(C#N)=C(N)C(C#N)(C#N)[C@H](c3ccc(OC(C)C)c(OCC)c3)[C@H]2C1	PME-1 inh 41
Cc1nnc(NC(=O)CSc2ccc([N+](=O)[O-])cn2)s1	GSTO1 inh 37
C=CCc1cccc(/C=N/NC(=O)CNc2cccc3ccccc23)c1O	PME-1 inh 39.0
COc1ccc(N2CCN(C(=O)CCNC(=O)c3ccc(C(C)(C)C)cc3)CC2)cc1	none
O=C1NN(c2ccccc2)C(=O)/C1=C/c1ccc(-c2ccc(C(=O)O)cc2)o1	none
CCc1nnc(NC(=O)c2sc3nc4c(cc3c2N)CCCCC4)s1	PME-1 inh 28.3
COc1cc(OC)c(C(=O)N/N=C/c2ccoc2)cc1OC	none
CC(=O)Nc1nnc(S(=O)(=O)N2CCN(c3ccc([N+](=O)[O-])cc3Cl)CC2)s1	none

Screens deposited in PubChem by The Scripps Research Institute Molecular Screening Center.
